Screening data from PubChem.
CHRM1 PAM – human CHRM1 positive allosteric modulation. P11229. CHO-K1 hM1, Fluo-8 calcium fluorescence, ACh EC20; 0% = ACh EC20, 100% = maximal ACh. activation, % at 3 µM. actives 0.088% (n = 360,000); in the data active = activation above about 19%, passing the limit was not always enough
Myeloid diff MLP – myeloid differentiation induction; AID 624256; actives 1% (n = 360,000); calls only at 10 µM; ER-HoxA9 myeloid progenitors, lysozyme-GFP differentiation, flow cytometry;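 active = normalized GFP-positive differentiation at or above the plate's own cutoff, the solvent-only control mean plus 3 SD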;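 note: cells exposed to compound for four days before flow analysis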
M1 antag – blocks human M1 muscarinic receptor; P11229; CHO-K1 hM1, Fluo-8 calcium fluorescence, ACh EC80 antagonist; inhibition, % at 3 µM; actives 1.3% (n = 360,000); AID 588852;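 active = percent inhibition above its own plate's cutoff, namely the mean of that plate's compound wells plus 3 SD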;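 note: peak over basal fluorescence ratio during 140 s after agonist addition; 0% = ACh EC80 plus DMSO and 100% = DMSO alone without agonist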
SKN-1 inh – inhibitors of C. elegans SKN-1. C. elegans VP596 Pgst-4::GFP/RFP ratio, acrylamide-induced, 24 h. inhibition, % at 21.8 µM. actives 0.49% (n = 360,000). AID 624304;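 active = interference check ratio from 0.5 to 1.5 plus GFP to RFP signal ratio inhibition reaching or exceeding a fixed threshold, cut at about 30% in these data, passing the limit was not always enough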
ATG4B inh – ATG4B (human) cysteine protease inhibition | Q9Y4P1 | ATG4B cleavage of LC3-PLA2, NBD-HPC fluorescence, 1 h | inhibition, % at 8.33 µM | actives 0.51% (n = 340,000) | AID 504462; in the data active = inhibition above about 40%
Target sequence (Q9Y4P1 whole entry, looked up): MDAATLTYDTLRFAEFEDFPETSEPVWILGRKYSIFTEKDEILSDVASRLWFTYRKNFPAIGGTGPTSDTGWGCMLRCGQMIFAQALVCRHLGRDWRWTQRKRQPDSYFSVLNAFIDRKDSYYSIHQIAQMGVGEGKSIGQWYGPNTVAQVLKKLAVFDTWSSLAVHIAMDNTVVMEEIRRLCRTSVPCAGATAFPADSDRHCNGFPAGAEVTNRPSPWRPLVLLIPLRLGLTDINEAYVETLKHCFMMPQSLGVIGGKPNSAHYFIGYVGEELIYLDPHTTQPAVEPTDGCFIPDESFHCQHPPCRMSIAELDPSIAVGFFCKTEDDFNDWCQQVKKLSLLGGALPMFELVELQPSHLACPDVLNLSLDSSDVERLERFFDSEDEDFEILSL
CHRM1 agonist – activates human CHRM1 receptor. P11229. CHO-K1 hM1, Fluo-8 calcium fluorescence, agonist mode; 0% DMSO, 100% acetylcholine EC100. activation, % at 3 µM. actives 0.33% (n = 360,000). AID 588814;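 active = activation above the run's mean compound activation plus 3 SD, cut at about 16% in these data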;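 note: peak over basal fluorescence ratio within a 140 s kinetic read after compound addition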
* = called active by the depositor; i = inactive; ? = inconclusive; . = not tested or not shown; + = active, no number; ! = a repeat was not active. In the library only some 3.5% were active in any assay of this set; here they are far more common.

SMILES | CHRM1 PAM | Myeloid diff MLP | M1 antag | SKN-1 inh | ATG4B inh | CHRM1 agonist
O=C(Nc1cccc(-c2nc3ccccc3[nH]2)c1)c1cccc(NC(=O)c2ccco2)c1 | -14 | i | 37* | 4 | -8 | -3
CCN1C(=O)c2cccc3c(S(=O)(=O)N4CCNCC4)ccc1c23 | -5 | i | 6 | 7 | 0 | -7
CCCC(CCC)C(=O)OC1C[C@H]2CC[C@@H](C1)[N+]2(C)C (stereo not given in full) | -26 | i | 98* | -5 | 2 | -7
Cc1ccc(OCCCCn2cnc3ccccc32)c(C)c1 | -4 | i | 23 | 44* | 0 | 2
COc1cccc(NC(=O)c2ccc(CN3CCN(c4ccccc4)CC3)cc2)c1 | -22 | i | 20* | -4 | -9 | -7
O=c1/c(=C\c2ccc(O)cc2)sc2n1C(c1ccccc1)C(c1ccccc1)=NN=2 (stereo not given) | 2 | + | 0 | 1 | 3 | -2
Nc1cccc(-c2cc3ccccc3oc2=O)c1 | -8 | i | 8 | 7 | -5 | -7
CCCCN(C(C)=O)c1ccc2c(c1)C1CC2CCN1C(=O)OCc1ccccc1 (stereo not given) | -14 | i | 34* | -1 | 36 | -7
NNC(=O)c1nnn(-c2nonc2N)c1-c1cccs1 | 22* | i | -29 | -23 | -1 | 2
CCC(C)Nc1nc(OCC(F)(F)F)nc(OCC(F)(F)F)n1 (stereo not given) | 5 | i | -9 | 5 | -1 | -11
COc1ccc(OC)c(CN2CCN(C(=O)c3cccc(S(=O)(=O)Nc4ccc(F)cc4)c3)CC2)c1 | -3 | i | 2 | 7 | -11 | -1
COc1cccc(-c2cnc(C(O)c3ccc(C(C)(C)C)cc3)[nH]2)c1 (stereo not given) | 5 | i | -12 | -6 | . | -3
CC[C@H](C)[C@H]1CNC(=S)N1CC1CCN(CCC(C)(C)C)CC1 | 4 | i | -4 | -4 | . | -8
N#C/C(=C/c1ccc(N2CCOCC2)o1)c1nc2ccccc2[nH]1 | -17 | i | 31 | 39 | -29 | 25*
OC[C@@H]1CC[C@@H](Cc2ccc(-c3ccccc3)cc2)O1 | 0 | i | -9 | 16 | 0 | -2
Cc1ccc(C(=O)OCC(=O)N2CCCC2)cc1 | -7 | i | 21* | 6 | -9 | 0
CCNC(=O)C1CCCN(Cc2ccc(C(=O)OCC)cc2)CC1 (stereo not given) | -19 | i | 65* | -2 | . | 4
COCCNC(=O)CCC1CCN(Cc2ccc(-c3ccccc3)cc2)CC1 | -28 | i | 99* | -22 | -3 | -9
O=C(O)c1ccccc1CSc1nc2ccccc2n1Cc1ccccc1C(=O)O | -4 | + | 3 | -3 | 1 | -5
CCCC(=O)N(Cc1cc(=O)[nH]c2ccccc12)c1ccccc1 | -1 | i | 3 | -25 | 9 | -9
c1ccc2c(c1)Cc1ccccc1O2 | -4 | i | -9 | 28 | -2 | -5
COC(=O)C(NNc1ccccc1)(NC(=O)c1cccc(F)c1)C(F)(F)F (stereo not given) | 7 | i | -11 | -38 | -9 | -3
COc1cc(OC)cc(C(=O)NC(=S)NNC(=O)[C@H]2C[C@@H]2c2ccccc2)c1 | 2 | i | -10 | 5 | -5 | 43*
COc1cccc(-c2cnc(C(O)c3cc(Cl)cc(Cl)c3)[nH]2)c1 (stereo not given) | -1 | i | 5 | -5 | . | 6
Cc1c(Cl)ccc2c1NC(=O)[C@]21N[C@@H](Cc2ccccc2)[C@H]2C(=O)N(c3ccc(F)cc3)C(=O)[C@H]21 | 1 | i | 12 | 5 | -14 | 17*
SMILES | CHRM1 PAM | Myeloid diff MLP | M1 antag | SKN-1 inh | ATG4B inh | CHRM1 agonist
N#CC(=Cc1cccs1)c1nc(-c2ccc(Cl)cc2)cs1 | 2 | i | -5 | 62* | . | -4
COc1ccc(CC(=O)Nc2c3c(nn2C(C)(C)C)CS(=O)(=O)C3)cc1OC | 4 | i | -10 | 3 | 6 | -1
CN1CCCN(S(=O)(=O)c2ccccc2)c2nc3ccccc3nc21 | 10 | + | -20 | 3 | -6 | 2
C=CCSc1nnc2nc3c(nn12)c1cc(C)ccc1n3CC=C | 3 | i | -12 | 38* | -6 | -7
CCN(CC)CCCn1c(C)cc2c(c1=O)C(c1cccc(Cl)c1)C(C#N)=C(N)O2 (stereo not given) | -19 | i | 60* | -16 | 9 | -6
CC(C(=O)N1CCc2ccccc21)N1CCN(Cc2ccc(Cl)cc2)CC1 (stereo not given) | -2 | i | 6 | 20 | -7 | -9
COc1ccc(S(=O)(=O)N(CC(=O)N2CCN(C)CC2)C2CCCCC2)cc1OC | 9 | i | -9 | 11 | -10 | -4
CCCCN(CC)CCNC(=O)c1cc2cc3ccc(Cl)cc3nc2o1 | 11 | + | -11 | 5 | -2 | -10
Cc1csc2c(N3CCN(C(=S)Nc4ccc(F)cc4F)CC3)ncnc12 | -15 | i | 38 | 10 | -10 | 23*
COc1cc(OC)c(OC)cc1CNC(=O)c1cc(=O)[nH]c2ccccc12 | 4 | ? | -16 | 8 | 3 | -2
CC(C)[N+](C)(CCOC(=O)C1c2ccccc2Oc2ccccc21)C(C)C | -24 | i | 97* | 0 | -1 | -6
Cc1ccc(-n2ncc3c2CC(C)(C)CC3NC(=O)c2ccncc2)cc1 (stereo not given) | 11 | i | -9 | -7 | -6 | 1
O=C(Nc1cc(S(=O)(=O)N2CCOCC2)ccc1OCC(F)(F)F)C1CCCC1 | 12 | i | -18 | 15 | . | -1
O=C(O)c1ccc2c3c(cccc13)C(=O)N(c1ccccc1)C2=O | 13 | i | -8 | 5 | -1 | -8
CCCCNc1c(-c2ccc(SC(C)CC)c(OC)c2)nc2ccc(C)cn12 (stereo not given) | -22 | i | 44* | 12 | 19 | -7
CN1C(=O)CC(c2cn(Cc3ccccc3)c3ccccc23)C1=O (stereo not given) | 11 | + | -14 | -5 | -5 | 1
CCOC(=O)C1CCN(C(=S)Nc2ccccc2)CC1 | 1 | i | 2 | -7 | 4 | 8
Cc1ccc(N2CCN(C(=S)c3ccc(-c4ccccc4[N+](=O)[O-])o3)CC2)cc1 | 4 | i | -5 | 6 | -7 | -3
CCN1CCCC1CNC(=O)c1ccc(Sc2ccccc2Cl)c([N+](=O)[O-])c1 (stereo not given) | -26 | i | 99* | -8 | -6 | -8
CCOc1c(Br)cc(C(N)=O)cc1OC | 7 | i | -3 | -1 | 1 | 0
Cc1cc(C)c(OCCCCN(C)Cc2ccccc2)c(C)c1 | -8 | i | 6 | -4 | 12 | -7
CCOC(=O)N1CCN(C(=S)Nc2cccc(C)c2C)CC1 | 1 | i | -9 | 7 | 5 | 19*
